Hits are enriched below; roughly 19% of the tested compounds scored in any of these assays.
TDP1 block = inhibitors of human tyrosyl-DNA phosphodiesterase TDP1; recombinant TDP1, AlphaScreen DNA substrate cleavage; Q9NUW8; actives 0.28% (n = 350,000); AID 485290; Potency, µM (highest dose often 130 µM), without a hit: top-dose activity change, negative = inhibition, hits mostly inhibitors; note: potency is the fitted concentration of half-maximal effect; % is set by controls: 0 for no effect and ±100 for the full control effect; nearly all actives have a fitted effect of over 40% in size
Target sequence (Q9NUW8 whole entry, looked up): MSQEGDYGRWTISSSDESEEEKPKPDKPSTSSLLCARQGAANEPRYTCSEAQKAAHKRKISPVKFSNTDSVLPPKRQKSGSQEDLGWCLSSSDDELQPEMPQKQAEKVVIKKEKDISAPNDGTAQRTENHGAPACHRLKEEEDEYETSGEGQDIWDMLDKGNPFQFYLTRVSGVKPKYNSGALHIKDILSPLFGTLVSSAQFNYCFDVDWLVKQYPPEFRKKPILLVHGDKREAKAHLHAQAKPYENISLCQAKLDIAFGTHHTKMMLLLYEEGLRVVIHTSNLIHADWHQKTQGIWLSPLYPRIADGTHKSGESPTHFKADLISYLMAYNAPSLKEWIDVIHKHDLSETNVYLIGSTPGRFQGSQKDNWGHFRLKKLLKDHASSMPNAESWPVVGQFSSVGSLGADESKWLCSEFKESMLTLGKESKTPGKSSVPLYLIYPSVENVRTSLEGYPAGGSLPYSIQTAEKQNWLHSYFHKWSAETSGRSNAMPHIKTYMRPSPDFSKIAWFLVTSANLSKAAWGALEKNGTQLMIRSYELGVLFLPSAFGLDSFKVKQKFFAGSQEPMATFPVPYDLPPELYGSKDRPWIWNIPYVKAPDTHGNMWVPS
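AlphaScreen read-out: signal falls as enzyme removes the 3' tyrosine-FITC from a 5'-biotinylated DNA oligo (15 nM, 5 min, RT). Enzyme was E. coli-made recombinant Tdp1 at 1 nM, exposed to compound for 15 min beforehand; beads 10 ug/ml, 10 min.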
TDP1 cell CPT = growth inhibition of DT40 Tdp1-/-;hTDP1 cells with camptothecin (screen for TDP1 inhibitors). chicken DT40 Tdp1-/-;hTDP1 cells + 20 nM CPT, ATP luminescence, 48 h. Potency, µM (highest dose often 46.2 µM), without a hit: at the highest dose activity change, negative = growth inhibition, most hits filed as inhibitors. actives 12% (n = 420,000); note: potency is the fitted concentration of half-maximal effect; % is set by controls: 0 for no effect and ±100 for the full control effect; nearly all actives have a fitted effect of over 55% in size
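Chicken DT40 Tdp1-/- cells complemented with human TDP1, 400 cells/well, exposed to compounds plus 20 nM camptothecin for at least 48 h at 37 C; viability read as ATP content by CellTiter-Glo luminescence.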
IL1B secr inh = blocks inflammasome-driven IL-1 beta release; THP-1 LPS/ATP IL-1B secretion, AlphaLISA, 16 h; hits give low values; activity change, % at 57.5 µM; actives 4.7% (n = 360,000); AID 743279; in the data active = activity change below about -50%; inconclusive = mostly about -30% to -49%; note: % is set by controls: 0 for no effect and ±100 for the full control effect
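THP-1 cells pretreated 1 hr with compounds (up to 57.5 uM final), then stimulated with LPS (250 ng/mL final) plus ATP (1.25 mM final); secreted IL-1B measured by AlphaLISA after 16 hr, decreased signal indicating inhibition.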
HepG2 viability = counter-screen for TGF-b inhibitors: cytotoxicity in HepG2 cells; AID 588856; Potency, µM (titrated, usually from 46.1 µM), without a hit: at the top dose activity change, negative = cytotoxicity, actives largely listed as cytotoxic; HepG2 CAGA-GFP viability, ATP luminescence, 18 h; actives 0.76% (n = 410,000); note: potency is the fitted concentration of half-maximal effect
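HepG2 CAGA-GFP cells (1000/well, DMEM with 1% FBS) received compound, then TGF-beta at 500 pg/mL final, and were incubated 18 hours at 37 degrees C. Viability was read by CellTiter-Glo luminescence. Media-only wells were set as complete cell-killing and DMSO as no toxicity.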
DT40 TDP1 no CPT = qHTS for Inhibitors of human tyrosyl-DNA phosphodiesterase 1 (TDP1): qHTS in cells in absence of CPT. Potency, µM (top dose mostly 46.2 µM), for the others: top-dose activity change, negative = growth inhibition, hits mostly inhibitors. actives 15% (n = 420,000). DT40 Tdp1-/- hTDP1 cells, no CPT, ATP luminescence, 48 h; note: potency is the fitted concentration of half-maximal effect; % is set by controls: 0 for no effect and ±100 for the full control effect; nearly all actives have a fitted effect of over 55% in size
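Growth kinetics read by CellTiter-Glo luminescence after ≥48 hr at 37 °C. Cells: DT40 Tdp1-/- stably carrying human TDP1, 400 per well, compound exposure in the absence of CPT (DMSO vehicle).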
TGFb SMAD3 inh = TGF-b pathway inhibition. Potency, µM (highest dose often 46.1 µM), inactives show at the top dose activity, negative = inhibition, usual class: inhibitors. actives 1.2% (n = 410,000). HepG2 CAGA-GFP TGF-b/SMAD3 reporter, GFP fluorescence, 18 h; TGF-beta stimulated, 500 pg/mL final; note: potency is the fitted concentration of half-maximal effect; % is set by controls: 0 for no effect and ±100 for the full control effect; nearly all actives have a fitted effect of over 65% in size
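HEPG2 CAGA-GFP, 1000 cells/well; 2 h settle, 37 C; cpd via pin tool; TGF-b 500 pg/mL final; 18 h, 37 C; GFP imaging ex488/em500-530; %Activity normalised to -TGF-b and +DMSO controls; CRC fit, curve class.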
Starred values were filed as active, the others as inactive; ? = inconclusive; . = no result shown; ! = not active in a repeat; [ ] = another dose, or the depositor's remark. Unless noted, calls come from the whole dose curve; as a rule, active = well fitted curve in the direction sought with a large enough effect; inconclusive = small, poorly fitted or top-dose-only effect, or another doubt; inactive = no such curve, though single readings can be large; an effect the other way counts as inactive or inconclusive.

SMILES	TDP1 block	TDP1 cell CPT	IL1B secr inh	HepG2 viability	DT40 TDP1 no CPT	TGFb SMAD3 inh
COc1ccc(C(=O)O)cc1Nc1nc2ccc(C)cc2n2cnnc12	-3%	-25%	.	0%	?	26%
COC(=O)C1=C(C)NC(C)=C([N+](=O)[O-])C1c1ccccc1C(F)(F)F (centres undefined)	11%[56.1 µM]	17µM*	-12	-14%	12µM*!	-7%
CCOC(=O)c1ccc(NC(=O)Cn2nnc(-c3ccc(C(F)(F)F)cc3)n2)cc1	-14%	?	.	0%	?	-9%
CCOC(=O)c1ccc(NC(=O)C2CC(O)CN2S(=O)(=O)c2ccc(C)cc2)cc1 (centres undefined)	0%	-25%	12	-14%	?	-3%
CCOC(=O)c1c(CN2CCC(C)CC2)oc2ccc(OC)cc12	2%	23µM*	-29	-3%	?	2%
CCOC(=O)C(=O)N(C)c1c(CC)nc2c(OCc3ccc(Cl)cc3)cccn12	.	?	16	-24%	?	?
COc1ccccc1C(=O)N/C(=C\c1cn(S(=O)(=O)N(C)C)c2ccccc12)C(=O)N1CCN(C)CC1	.	26µM*	?	11%	?	9%
COc1ccc(C(=O)c2ccc(Br)cc2)cc1	3%	-4%	-18	7%	-17%	2%
COc1ccc(NC(=S)N/N=C2\CC(C)(C)Oc3ccc(OC)cc32)cc1	6%	5.8µM*	-12	2%	4.1µM*	-13%
O=C(C[C@@H]1C[C@H]2c3cc(NC(=O)c4cccnc4)ccc3O[C@H]2[C@H](CO)O1)NCc1ccc(Oc2ccccc2)cc1	.	13µM*	75	-3%	5.8µM*	?
O=C(c1ccc(F)cc1)N1CCN(Cc2ccccc2)CC1	.	-9%	-22	0%	1%	30%
C#CCOCCOCCOCCNc1nc(N2CCN(C(=O)CCCCCCCCCCNC(=O)Cn3cc(CCCCCN)nn3)CC2)nc(N2CCN(C(=O)CCCCCCCCCCNC(=O)[C@@H]([C@H](C)O)n3cc(C)nn3)CC2)n1	4%	?	-20	-18%	?	?
OCC1(Cc2cccc(Cl)c2)CCCN(Cc2cnn(-c3ccccc3)c2)C1 (centres undefined)	-2%	?	-19	-57%	13µM*	?
OC(CNCCc1ccc(Cl)cc1)COc1cc(Cl)ccc1Cl (centres undefined)	.	16µM*	-18	-105%	?	16µM*
O=S1(=O)N=C(Oc2ccc(C(F)(F)F)cc2)c2ccccc21	1%	.	.	.	.	.
COC(=O)[C@@H](NCc1cccc(CN[C@H](C(=O)OC)c2ccccc2)c1)c1ccccc1	.	-1%	10	-13%	-3%	1%
COc1ccccc1Nc1nn2c(=O)c3ccc(C(=O)NC4CCC(C)CC4)cc3nc2s1 (centres undefined)	8%	5.8µM*	.	9%	5.2µM*	8%
C=C1C(=O)OC2C=C(CO)C3OC3C3OC3(C)CC(OC(=O)/C(=C/C)COC(C)=O)C12 (centres undefined)	.	1.3µM*	-101*	-66%	1.8µM*	?
COC(=O)c1c(C)[nH]c(C(=O)OCC(=O)c2ccc(C)s2)c1C	3%	?	-72*	-7%	?	1%
CCn1c(C(=O)N2CCC(C(=O)NCCc3ccc(OC)cc3OC)CC2)cc2sccc21	0%	21µM*	.	-28%	15µM*	?
Cc1cnc(CNc2ncncc2-c2ccccc2CN(C)C)cn1	28µM*	-28%	.	.	?	.
CC(C)C(=O)N1N=C(c2ccc(NS(C)(=O)=O)cc2)CC1c1cccs1 (centres undefined)	0%	-12%	1	23%	?	4%
CC(C)N(C(=O)COC(=O)c1cccc(N(C)C)c1)c1ccccc1	21%	?	11	-18%	?	1%
CN1CCN(c2nc3c(c(=O)[nH]c(=O)n3C)n2CCSc2ncccn2)CC1	0%	.	.	.	.	.
NC(=O)c1cccc(Nc2nc(C(N)Cc3ccc(C(F)(F)F)cc3)cs2)n1 (centres undefined)	.	6.5µM*	-28	-103%	10µM*	?
SMILES	TDP1 block	TDP1 cell CPT	IL1B secr inh	HepG2 viability	DT40 TDP1 no CPT	TGFb SMAD3 inh
Cc1nc2ccc(C(=O)N3CCN(C(=O)c4ccco4)CC3)cn2c1N(C)C(=O)CCc1ccccc1	.	-1%	1	-1%	-4%	0%
Cc1ccc(C(=O)N2c3ccccc3NC(=O)C2C)cc1 (centres undefined)	-2%	9%	-3	-2%	-11%	4%
O=C(NCc1nnc2n1CCN(Cc1cc(F)cc(F)c1)CC2)c1cccc(F)c1	.	4.1µM*	.	.	4.6µM*	.
COc1ccc(NC(=O)N2CCN(c3cccc(C(F)(F)F)c3)CC2)cc1	-2%	2.1µM*	-1	3%	7.3µM*	1%
CCc1nn(CC(=O)NCCc2ccc(SC)cc2)c(=O)c2cc3sccc3n12	3%	-8%	.	-7%	-3%	-19%
C=CC[C@@H](CC(=O)N[C@H](CO)Cc1ccccc1)C(=O)N[C@@H](COC(=O)[C@@H](CC=C)Cc1ccc(F)cc1)Cc1ccccc1	1%	?	73	0%	?	4%
CC(=O)c1c(N2CCN(c3ccc(F)cc3)CC2)nc(=S)n(Cc2ccccc2)c1C	4%	?	?	-15%	?	-17%
CNc1ccc(-c2cc(OC)ccc2OC)cn1	.	-15%	-6	-8%	-14%	0%
CC(=O)N1CCC2(CCCN(c3ccccc3)C2)CC1	.	4%	.	.	-14%	.
COc1ccc(-c2nn(-c3ccccc3)cc2/C=N/NC(=S)NC(C)C)cc1OC	8%	23µM*	?	-2%	18µM*	-2%
COc1ccc(C2=NN(C(=S)Nc3ccccc3)C(c3ccccc3)C2)cc1 (centres undefined)	2%	?	-11	-7%	18µM*	13%
O=c1c2sc3ccccc3c2n(Cc2ccccc2F)c(=O)n1CCc1ccccc1	4%	-7%	.	-8%	-7%	-9%
Cc1ccc(-c2cn3cccnc3n2)cc1NC(=O)Nc1ccc(F)cc1	1%	.	.	5%	.	19%
COc1ccc2sc(N(CCCN(C)C)C(=O)c3ccc(S(=O)(=O)N(C)Cc4ccccc4)cc3)nc2c1	.	?	-93*	-45%	15µM*	-21%
COc1ccccc1NC(=O)CSC1=Nc2ccccc2C2=NC(CCC(=O)NCc3ccco3)C(=O)N12 (centres undefined)	4%	15µM*	.	6%	16µM*	27%
Cc1nc(-c2ccccc2)nc2[nH]ccc(=O)c12	1%	13%	41	-10%	-5%	19%
O=C(O)c1nn(CC(=O)N2CCN(c3ncc(C(F)(F)F)cc3Cl)CC2)c(=O)c2ccccc12	-4%	-25%	-6	-14%	16µM*	-12%

Compound activity as filed in PubChem.
